# From the supplement of paper PMC10412459
# Tested on: K562 SF3B1 K700E vs K562 SF3B1 WT
# Assay: surviving fraction ratio K562 SF3B1 K700E / K562 SF3B1 WT (each relative to DMSO); higher = less selective killing of SF3B1 K700E cells
# Conditions: 5 days
# Procedure: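 Drug-sensitivity screen of an in-house 80-compound library in isogenic K562 SF3B1 K700E versus SF3B1 WT cells. 250 cells/well in 384-well plates were exposed 24 h after seeding to 0.5-1000 nM compound for 5 days, and viability was read by CellTiter-Glo. Surviving fraction is relative to DMSO, and the value is the ratio of surviving fraction in K700E to WT cells; the paper calls ratio <0.6 with P<0.01 selective.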
Compound,surviving fraction ratio K562 SF3B1 K700E / K562 SF3B1 WT (0.5nM),surviving fraction ratio K562 SF3B1 K700E / K562 SF3B1 WT (1nM),surviving fraction ratio K562 SF3B1 K700E / K562 SF3B1 WT (5nM),surviving fraction ratio K562 SF3B1 K700E / K562 SF3B1 WT (10nM),surviving fraction ratio K562 SF3B1 K700E / K562 SF3B1 WT (50nM),surviving fraction ratio K562 SF3B1 K700E / K562 SF3B1 WT (100nM),surviving fraction ratio K562 SF3B1 K700E / K562 SF3B1 WT (500nM),surviving fraction ratio K562 SF3B1 K700E / K562 SF3B1 WT (1000nM)
CN1CC[C@H](c2c(O)cc(O)c3c(=O)cc(-c4ccccc4Cl)oc23)[C@H](O)C1 [Flavopiridol],0.8,0.83,0.793,0.847,0.916,0.929,1.89,2.25
CC(=O)c1c(C)c2cnc(Nc3ccc(N4CCNCC4)cn3)nc2n(C2CCCC2)c1=O,0.861,0.89,0.743,0.796,0.826,0.882,0.849,0.864
CC1(C)CC(=O)c2c(C(F)(F)F)nn(-c3ccc(C(N)=O)c(N[C@H]4CC[C@H](OC(=O)CN)CC4)c3)c2C1,0.983,0.972,0.763,0.719,1.18,2.16,1.09,1.16
Oc1ccc(/C=C/c2cc(O)cc(O)c2)cc1 [resveratrol],0.896,0.898,0.856,0.905,1,1.24,0.916,1.28
O=C(NOCC1CC1)c1ccc(F)c(F)c1Nc1ccc(I)cc1Cl,1.29,0.978,1.08,0.818,1.3,0.822,0.921,0.944
